The first experiment relates to LXRb:RXRa (NR concentration 270 nM, RXRa partner concentration 90 nM). Nature of the experiment: PBM binding z-score (relative to random genomic background probes); higher = stronger binding; sequences stand for … in GC…GCGATTGACAGCGTAGAATGAAGG
The method, boiled down:
(§1)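 Ligand-free nuclear receptor dimers were applied to custom Agilent 4×180K protein-binding microarrays whose double-stranded probes carried direct-repeat seeds, single-nucleotide variants, half-site ablations and random human genomic background sequences in 34-nt variable regions. Incubation lasted 1 h. Binding z-scores were computed against the random background probes from regression-normalized fluorescence.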
Consider ATATGTAGGTTAGCTGGGGTCGTTCAGACTAGGC, for which the PBM binding z-score worked out at 2.71.

ACTATTAGTGGACTTAGGGCAACCGATACGACGC showed a PBM binding z-score of -0.278.

On to CGTCCAAGGTCATGGTCAGTGAAAGAGACTCGAA, for which the PBM binding z-score was found to be 4.03.

Sequence TCTTGTTGATCAAGCAGGTTAAGAAAGCCTGAGT had a PBM binding z-score of 0.357.

Turning to GTACCAAGGTGAATAGATCGTTGATGAGTAGGCG, the PBM binding z-score was -0.113.

GCTCGAAGGACAAGGTCAGAGCTTTGTCCGTAGA: the PBM binding z-score amounted to 0.996.

For TCGAGTAGGTTACCAATGGGGCATACAGCTTTCT, the PBM binding z-score was determined as 1.04.

Regarding GCTGCTAGGTCACGTTGGTCAGCTAACGGGTACG, the PBM binding z-score was found to be 1.73.

For the sequence CGTCCAAGGTCAGCAGGTCTGTGAAAGCGACGTG, the PBM binding z-score is 2.06.

Take ACTTACGGGTCAACGAGGATATAGCACGCGTATA: the PBM binding z-score was determined as 3.61.

For CTACCAAGGTGAACAAGGTGGTTGATTACTATTC, the PBM binding z-score amounted to 0.391.

Regarding GGAACGAGTGCAAAGTTGATAGCATCTGTCGACG, the PBM binding z-score was -0.315.

As for CGTCCAAGGTCAGCATGTCAGTGAAAGCGACGTG, the PBM binding z-score was found to be 2.27.

In the case of ATATGTAGGTTTGCTGGGGTCATTCAGACTAGGC, the PBM binding z-score is 4.47.

TCTAGCAGGCCAGAGGGTCAATCAAGAGGTACGG came in with a PBM binding z-score of 1.43.

The sequence GATGCTAGGTCAACTGATGGTCAGCTAAAGCTCG showed a PBM binding z-score of 2.11.

In the case of GCTATTAGTTAAAAGGGCAACCGAATGATTCTCG, the PBM binding z-score came to 0.624.

For the sequence ATCTCTAGCTAAAGATAGTTCAGTGAATGCAAAT, the PBM binding z-score was 0.199.

Take GATACAGGTTCAGCTAGAGGCCAGAGTATGGAAA: the PBM binding z-score came to 0.305.

On to CCTTACGGGTCACTCCAGGTTAAAGCATCGGAGT, for which the PBM binding z-score was 5.93.

Consider TCTTGTAGATCAAAGGTTAAGAATGCCGAAGCCT, for which the PBM binding z-score worked out at 1.94.

TAGCCTAGGTCTGATCGGGCCAGTATACGCTATA: the PBM binding z-score was -0.94.

Sequence ACTAGCAGGCCATGTTTGGGTCACTCAAACAAAG came in with a PBM binding z-score of 0.735.

As to GCTGCTAGGTCAAGTTGGTCAGCTAACGGGTACG, the PBM binding z-score was determined as 2.31.

The sequence CAAACTACGTCAAGAGGTCAAAGTCCGCTTCCCG yielded a PBM binding z-score of 4.77.

Sequence AGTTACGGGTCAACGAGGTTATAGCACGCGTATA gave a PBM binding z-score of 4.47.

On to ATCGCTAGGTAAAGTTCAGTGAAAGATCGATAGA, for which the PBM binding z-score was found to be 0.692.

GCTGCTAGGTAAACTGATGGTCAGCTAAAGCTCG yielded a PBM binding z-score of -0.723.

Regarding TCATATAGGTAAATGCTAGGTGCAAGTCCGATCT, the PBM binding z-score is 0.195.

Take CGTCCTAGGTCAAGGTCAGTGAAAGAGACTCGAA: the PBM binding z-score was found to be 3.5.

As for GCATATAGGTAATAAAAGGTGAAAGTCCGATTGT, the PBM binding z-score came to 1.97.

On to GCGACTGGGGCATCAGCAGGTCACCATAACTTAA, for which the PBM binding z-score was found to be 2.27.

CCTCGGAGGACAGAAGCTCAGAGCTGTCCGCTTT showed a PBM binding z-score of -1.16.

With TCTATTAGTTGAAGGGCAAGCGACGAGTCCGTTT, the PBM binding z-score was found to be 0.863.

On to TGTCAAAGTTCAAACGTAACGTAAGTATCCACAC, for which the PBM binding z-score was determined as 4.82.

On to CCTTACGGGTCACTGCAGGTTATAGCATCGGAGT, for which the PBM binding z-score is 5.01.

The sequence CTAACTAGGTCAGAACAGGACAGTGAAGGATGAT had a PBM binding z-score of 0.586.

With TCTCGGAGGACACGATAGGTCAGAGCTCGACATC, the PBM binding z-score was 0.643.

The sequence AAACCAAGGTGATCGTGAGGTCGTTGATACTAAC returned a PBM binding z-score of 1.13.

On to CATACAGGGTCAGCTAGGCCAGAGTAGGGACGGC, for which the PBM binding z-score was found to be 2.27.

Another experiment deals with LXRb homodimer (NR concentration 270 nM). The experiment is described as above. The method, boiled down: as §1
Sequence ATATGTAGGTTAGCTGGGGTCGTTCAGACTAGGC came in with a PBM binding z-score of 0.5.

In turn, ACTATTAGTGGACTTAGGGCAACCGATACGACGC registered a PBM binding z-score of 0.0908.

CGTCCAAGGTCATGGTCAGTGAAAGAGACTCGAA showed a PBM binding z-score of 0.455.

Consider TCTTGTTGATCAAGCAGGTTAAGAAAGCCTGAGT, for which the PBM binding z-score is -0.269.

The sequence GTACCAAGGTGAATAGATCGTTGATGAGTAGGCG returned a PBM binding z-score of -0.522.

For GCTCGAAGGACAAGGTCAGAGCTTTGTCCGTAGA, the PBM binding z-score was -0.575.

The sequence TCGAGTAGGTTACCAATGGGGCATACAGCTTTCT registered a PBM binding z-score of -0.663.

GCTGCTAGGTCACGTTGGTCAGCTAACGGGTACG: the PBM binding z-score was -0.378.

On to CGTCCAAGGTCAGCAGGTCTGTGAAAGCGACGTG, for which the PBM binding z-score was -0.284.

Regarding ACTTACGGGTCAACGAGGATATAGCACGCGTATA, the PBM binding z-score was 0.828.

As to CTACCAAGGTGAACAAGGTGGTTGATTACTATTC, the PBM binding z-score is -0.589.

Turning to GGAACGAGTGCAAAGTTGATAGCATCTGTCGACG, the PBM binding z-score is -0.482.

Turning to CGTCCAAGGTCAGCATGTCAGTGAAAGCGACGTG, the PBM binding z-score was -0.251.

As to ATATGTAGGTTTGCTGGGGTCATTCAGACTAGGC, the PBM binding z-score was determined as 1.4.

TCTAGCAGGCCAGAGGGTCAATCAAGAGGTACGG: the PBM binding z-score was -1.31.

GATGCTAGGTCAACTGATGGTCAGCTAAAGCTCG had a PBM binding z-score of 0.0631.

Sequence GCTATTAGTTAAAAGGGCAACCGAATGATTCTCG registered a PBM binding z-score of -0.5.

ATCTCTAGCTAAAGATAGTTCAGTGAATGCAAAT: the PBM binding z-score is 0.452.

The sequence GATACAGGTTCAGCTAGAGGCCAGAGTATGGAAA showed a PBM binding z-score of -0.537.

CCTTACGGGTCACTCCAGGTTAAAGCATCGGAGT had a PBM binding z-score of 0.173.

Turning to TCTTGTAGATCAAAGGTTAAGAATGCCGAAGCCT, the PBM binding z-score was determined as 0.134.

For the sequence TAGCCTAGGTCTGATCGGGCCAGTATACGCTATA, the PBM binding z-score was -1.01.

On to ACTAGCAGGCCATGTTTGGGTCACTCAAACAAAG, for which the PBM binding z-score was -0.846.

In the case of GCTGCTAGGTCAAGTTGGTCAGCTAACGGGTACG, the PBM binding z-score stood at 0.442.

Sequence CAAACTACGTCAAGAGGTCAAAGTCCGCTTCCCG came in with a PBM binding z-score of 2.06.

The sequence AGTTACGGGTCAACGAGGTTATAGCACGCGTATA had a PBM binding z-score of 0.793.

ATCGCTAGGTAAAGTTCAGTGAAAGATCGATAGA: the PBM binding z-score was -0.361.

Regarding GCTGCTAGGTAAACTGATGGTCAGCTAAAGCTCG, the PBM binding z-score was -0.701.

Turning to TCATATAGGTAAATGCTAGGTGCAAGTCCGATCT, the PBM binding z-score was 0.0143.

CGTCCTAGGTCAAGGTCAGTGAAAGAGACTCGAA gave a PBM binding z-score of 0.178.

Sequence GCATATAGGTAATAAAAGGTGAAAGTCCGATTGT registered a PBM binding z-score of -0.165.

Regarding GCGACTGGGGCATCAGCAGGTCACCATAACTTAA, the PBM binding z-score is -0.977.

With CCTCGGAGGACAGAAGCTCAGAGCTGTCCGCTTT, the PBM binding z-score was -0.889.

Sequence TCTATTAGTTGAAGGGCAAGCGACGAGTCCGTTT registered a PBM binding z-score of 0.193.

Consider TGTCAAAGTTCAAACGTAACGTAAGTATCCACAC, for which the PBM binding z-score is 3.

CCTTACGGGTCACTGCAGGTTATAGCATCGGAGT yielded a PBM binding z-score of 0.0222.

The sequence CTAACTAGGTCAGAACAGGACAGTGAAGGATGAT had a PBM binding z-score of -0.0139.

Consider TCTCGGAGGACACGATAGGTCAGAGCTCGACATC, for which the PBM binding z-score was -0.585.

For the sequence AAACCAAGGTGATCGTGAGGTCGTTGATACTAAC, the PBM binding z-score was -0.456.

Consider CATACAGGGTCAGCTAGGCCAGAGTAGGGACGGC, for which the PBM binding z-score was 0.142.

The values are drawn from the supplement of paper PMC6555819.
